Most compounds without a hit are left out; they make up all but 3.8% or so of the library.
Nrf2 ARE act = Nrf2 pathway activation | AREc32 ARE-luciferase reporter (MCF7-derived line), luminescence, 24 h | AID 624171 | 0.31% of 410,000 active | Potency, µM (series often up to 46.1 µM), inactives show at the highest dose activation, usual class: activators; also: % of control where 0% means no effect; nearly all actives have a fitted effect of over 65% in size
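ARE activation measured as luciferase luminescence (Steady-Glo, 30 min RT) in AREc32_Fluc cells after 24 hr compound exposure at 37 deg C, 5% CO2; cells seeded overnight at 1000/well in OPTI-MEM, 5% FBS.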
ELG1 repair inh = blocks ELG1-dependent DNA repair in HEK293T cells. Potency, µM (series often up to 46.1 µM), without a hit: at the top dose activity change, negative = inhibition, most hits filed as inhibitors. 2.3% of 330,000 active. HEK293T ELG1-luciferase reporter, luminescence, 16 h; DNA damage induced by 5-fluorouridine; also: % is scaled to controls: 0 for no effect and ±100 for the full control effect; nearly all actives have a fitted effect of over 55% in size
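Reporter activity after DNA damage by 5-fluorouridine is monitored. Compound-treated cells incubate 16 hr at 37 °C, then ONE-Glo is added for 30 min before luminescence reading.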
A549 viability = kills or reduces viability of A549 cells in Nrf2 counter-screen | A549 ARE-Fluc cells, CellTiter-Fluor viability, 18-24 h | Potency, µM (top dose mostly 46 µM), without a hit: at the top dose activity change, negative = cytotoxicity, usual class: inhibitors | 0.16% of 390,000 active | AID 504648; also: % is scaled to controls: 0 for no effect and ±100 for the full control effect
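Cytotoxicity counterscreen: CellTiter-Fluor fluorescence was measured in A549 ARE_Fluc cells after 18-24 h of compound exposure in a concentration series. The subsequent BugLite luminescent read reports ARE-luciferase activity.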
Nrf2 block = inhibitors of Nrf2 signaling; A549 ARE-Fluc reporter, luciferase luminescence, 18-24 h; Potency, µM (doses to about 46 µM), for inactives: at the top dose activity change, negative = inhibition, hits mostly inhibitors; 2.1% of 360,000 active; also: % is scaled to controls: 0 for no effect and ±100 for the full control effect; nearly all actives have a fitted effect of over 60% in size
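A549 ARE_Fluc cells, 5000/well, 5% FBS OPTI-MEM; compounds in dose-response, 18-24 h at 37 °C/5% CO2; CellTiter-Fluor viability read (Ex 405/Em 525), then BugLite luciferase luminescence = Nrf2 activity.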
mIDH1 inhibitor = inhibitors of human mutant IDH1 R132H; O75874; IDH1-R132H enzyme, NADPH consumption, diaphorase/resazurin fluorescence; Potency, µM (top dose mostly 76.6 µM), without a hit: top-dose activity change, negative = inhibition, actives largely listed as inhibitors; 0.093% of 390,000 active; also: % is scaled to controls: 0 for no effect and ±100 for the full control effect; nearly all actives have a fitted effect of over 65% in size
Target sequence (O75874 whole entry R132H, stated change not applied): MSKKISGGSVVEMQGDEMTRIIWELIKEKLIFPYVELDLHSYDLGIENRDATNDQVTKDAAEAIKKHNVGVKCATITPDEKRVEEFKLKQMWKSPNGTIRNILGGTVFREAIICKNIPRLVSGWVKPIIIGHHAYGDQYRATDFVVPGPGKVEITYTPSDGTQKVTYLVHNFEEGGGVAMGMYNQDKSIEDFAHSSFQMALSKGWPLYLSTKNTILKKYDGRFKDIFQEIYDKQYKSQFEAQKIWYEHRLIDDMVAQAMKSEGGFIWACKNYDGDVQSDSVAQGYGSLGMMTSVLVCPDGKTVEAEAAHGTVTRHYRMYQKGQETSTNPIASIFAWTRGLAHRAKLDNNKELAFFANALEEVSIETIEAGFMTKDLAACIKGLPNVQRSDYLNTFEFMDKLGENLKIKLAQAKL
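IDH1-R132H (0.5 ug/mL) preincubated 30 min with compound, then NADPH (0.016 mM) and alpha-KG (2 mM) added; 80 min at RT, pH 7.5. Remaining NADPH coupled via diaphorase/resazurin to fluorescence (540/590 nm); concentration-response curves normalized to no-enzyme control.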
* marks the source's active call; other numbers are inactive results; ? = inconclusive; nt = not tested or not shown; [ ] = dose if it differs, or a comment. Calls follow the shape of the dose curve; as a rule, active = well fitted curve in the direction sought with a large enough effect; inconclusive = small, poorly fitted or top-dose-only effect, or another doubt; inactive = no such curve, though single readings can be large; an effect the other way counts as inactive or inconclusive. Potency is read from the fitted curve at half-maximal effect.

SMILES	Nrf2 ARE act	ELG1 repair inh	A549 viability	Nrf2 block	mIDH1 inhibitor
CCOc1ccccc1NC(=O)c1ccc2c(c1)CCN2S(C)(=O)=O	1.1%	nt	3.2%	2.0%	-5.4%
CC1CCN(CC2C(=O)O[C@@H]3C[C@@]4(C)CCC[C@H](C)C4=C[C@H]23)CC(C)(C)C1 (stereo partly drawn)	8.91µM*	0.0%	-0.1%	-9.3%	14.5%
O=C(CCNS(=O)(=O)c1ccccc1)NCC1CCCCC1	-0.7%	13.5%	1.0%	2.2%	-4.3%
O=[N+]([O-])/C=C/c1cn(Cc2ccc(Cl)cc2)c2ccccc12	0.1%	-26.9%	-16.8%	?	?
CCc1ccccc1NC(=O)CN1CCN(C(=O)c2ccc(OCc3cn4ccccc4n3)cc2)CC1	0.2%	6.51µM*	-1.1%	?	0.7%
CCCNS(=O)(=O)c1cccn1-c1ncc(C(F)(F)F)cc1Cl	0.3%	-2.1%	-6.6%	-10.7%	6.5%
CCN(C[C@H]1N[C@@](Cc2ccccc2)(C(=O)OC)[C@H]2C(=O)N(C)C(=O)[C@@H]12)S(=O)(=O)c1ccc(OC(F)(F)F)cc1	0.2%	20.6µM*	-10.5%	-9.9%	4.9%
Nc1ncnc2c1ncn2[C@H]1C[C@H](O)[C@@H](CO)O1	0.3%	-0.3%	21.4%	?	-8.8%
Cc1ccccc1NC(=O)N1CCc2c(sc3c2CCCC3)C1c1ccccc1 (stereo not drawn)	4.7%	nt	9.1%	nt	-8.6%
CC(=O)N1N=C(c2cccc(NS(=O)(=O)c3ccc(C)cc3)c2)CC1c1ccco1 (stereo not drawn)	-0.3%	?	?	23.1µM*	3.1%
C/C(Nc1ccc(Cl)c(Cl)c1)=C1/CCOC1=O	2.8%	nt	nt	nt	16.2%
Cc1cccc2c(N)c3c(nc12)CCCC3 (tested in a mixture with another compound)	0.2%	11.7%	?	6.2%	0.0%
Cc1ccc(Nc2nc(N)nc(CN3CCN(Cc4ccc5c(c4)OCO5)CC3)n2)cc1Cl	-0.4%	?	-28.3%	-1.5%	3.3%
O=C(CNC(=O)C1CCCC1)OC(C(=O)Nc1cc(C(F)(F)F)ccc1Cl)c1ccccc1 (stereo not drawn)	nt	nt	8.8%	-12.5%	nt
C=CCN(c1ccccc1)S(=O)(=O)c1cccc(C(=O)Nc2ccncc2)c1	5.1%	?	-7.4%	?	4.7%
COC(=O)c1c(C)c2c(C)cc3ccccn3c-2c1C(=O)OC	-0.7%	-12.4%	-16.0%	-26.9%	3.6%
CCOC(=O)c1nnn(-c2nc(OC)nc(N3CCCCC3)n2)c1-c1ccccc1	nt	18.4µM*	nt	nt	nt
O=C(NCC(c1cccnc1)N1CCOCC1)C(=O)Nc1ccc(F)cc1 (stereo not drawn)	1.3%	nt	-6.1%	23.1µM*	0.0%
Clc1cccc(-c2nc(NCc3cccnc3)c3ccccc3n2)c1	8.0%	7.31µM*	-5.4%	nt	-1.5%
O=C(Nc1ccncc1)C1C(=O)c2ccccc2N(Cc2ccccc2)C1=O (stereo not drawn)	nt	nt	5.4%	?	nt
C/C(=N\N=C(N)N)c1cc(Cl)ccc1Cl	4.1%	?	?	16.4µM*	-4.9%
Cc1[nH]c2ccccc2c1/C=N/Nc1nc(Nc2ccc(F)cc2)nc(N2CCOCC2)n1	11.7%	20.6µM*	17.6%	?	0.3%
COCCOC(=O)c1c(C)nc(SCC(=O)Nc2cccc3ccccc23)c(C#N)c1-c1ccco1	8.8%	13µM*	-0.6%	?	-1.4%
CC1Cc2cc(/C=C3/SC(N4CCC(C(N)=O)CC4)=NC3=O)ccc2O1 (stereo not drawn)	2.3%	25.9µM*	-1.9%	6.5%	2.0%
Cc1ccc(NC(=O)C2CCN(S(=O)(=O)c3cc([N+](=O)[O-])ccc3Cl)CC2)nc1	?	-28.8%	-16.8%	20.6µM*	-4.3%
SMILES	Nrf2 ARE act	ELG1 repair inh	A549 viability	Nrf2 block	mIDH1 inhibitor
COc1cc(F)c(S(=O)(=O)N2CCCN(S(=O)(=O)c3cccc(NC(C)=O)c3)CC2)c(F)c1	nt	nt	-8.9%	16.4µM*	nt
COC(=O)c1c(SCC(=O)Nc2cccc(Cl)c2C)[nH]c2ccccc2c1=O	0.8%	nt	-0.7%	29.1%	-18.7%
CCOc1ccccc1NC(=O)Cn1c(=O)n(CCCCC(=O)NCCCOC)c(=O)c2ccccc21	-1.3%	nt	-2.7%	15.6%	-8.4%
Cc1cc(NC(=O)COC(=O)C(Nc2ccc(C(F)(F)F)cc2Cl)C(C)C)no1 (stereo not drawn)	0.3%	?	23.1µM*	23.1µM*	2.3%
COc1ccc(S(=O)(=O)N2CCCCCC2)cc1N(C)S(=O)(=O)c1ccccc1	-0.2%	?	-8.7%	23.1µM*	0.1%
Cc1ccc(C)c(S(=O)(=O)N2CCCC2CNC(=O)c2ccc([N+](=O)[O-])cc2)c1 (stereo not drawn)	0.0%	-9.6%	-1.0%	18.4µM*	0.3%
c1ccc(Nc2c(-c3ccco3)nc3ccccn23)cc1	4.1%	?	1.5%	?	5.3%
CC(OC(=O)CC1CCCC1)C(=O)Nc1ccc(S(N)(=O)=O)cc1 (stereo not drawn)	15.5%	7.1%	1.7%	3.6%	-5.2%
Cc1ccc(-c2[nH]ncc2/C=N/n2c(COc3ccccc3C)nc3ccccc3c2=O)cc1	9.8%	2.59µM*	?	?	4.4%
COc1ccc(Cl)cc1NC(=O)COC(=O)/C=C/c1c(C)nn(C2CCS(=O)(=O)C2)c1Cl (stereo not drawn)	2.7%	13µM*	3.2%	17.0%	7.3%
CCN(CC)C(=O)Cn1c(=O)n(-c2ccc(OC)cc2OC)c(=O)c2c(C)c(C(=O)N(CC)CC)sc21	1.4%	nt	1.3%	nt	0.0%
COc1ccc(C2=Nn3c(nnc3-c3ccc(OC)cc3OC)SC2)cc1	nt	nt	-6.5%	?	nt
O=C1CCN(CCc2ccccc2)CCN1C(CSc1ccc(Br)cc1)c1ccccc1 (stereo not drawn)	nt	nt	-10.0%	5.2%	nt
CC(=O)Nc1ccc(NC(=O)COC(=O)c2c3c(nc4ccccc24)CCN(Cc2ccccc2)C3)cc1	2.3%	2.31µM*	-2.0%	?	-0.9%
Cc1ccc(CSCC(=O)N/N=C/c2ccc(OCC(=O)Nc3ccc(C)cc3)cc2)cc1	0.2%	?	-17.7%	?	-1.4%
CCC1CCCCN1CCCNC(=O)c1[nH]c2ccccc2c1Sc1ccc(Cl)cc1 (stereo not drawn)	-3.0%	nt	-2.6%	-18.2%	-12.7%
O=C(CSc1ccc2c(c1)OCCO2)Nc1ccc(Br)cc1	-0.7%	-7.5%	-5.3%	23.1µM*	4.7%
c1csc(-c2nnc(N3CCCCCC3)c3ccccc23)c1	12.6µM*	?	0.1%	8.7%	4.1%
COc1ccc(Cl)cc1NC(=O)COC(=O)c1c(-c2ccccc2)noc1C	0.4%	?	-0.8%	10.3µM*	1.0%
